TRPV1 potentiator = enhances activation of the human vanilloid receptor TRPV1; Q8NER1; 320,000 tested, 0.02% active; TRPV1-expressing cells, Fluo-8 calcium influx, capsaicin EC20 potentiation; potentiation, % at 8.33 µM; in the data active means potentiation above about 80%; inconclusive means between about 30% and that limit; further: 0% is about no effect
Target sequence (Q8NER1 whole entry, looked up): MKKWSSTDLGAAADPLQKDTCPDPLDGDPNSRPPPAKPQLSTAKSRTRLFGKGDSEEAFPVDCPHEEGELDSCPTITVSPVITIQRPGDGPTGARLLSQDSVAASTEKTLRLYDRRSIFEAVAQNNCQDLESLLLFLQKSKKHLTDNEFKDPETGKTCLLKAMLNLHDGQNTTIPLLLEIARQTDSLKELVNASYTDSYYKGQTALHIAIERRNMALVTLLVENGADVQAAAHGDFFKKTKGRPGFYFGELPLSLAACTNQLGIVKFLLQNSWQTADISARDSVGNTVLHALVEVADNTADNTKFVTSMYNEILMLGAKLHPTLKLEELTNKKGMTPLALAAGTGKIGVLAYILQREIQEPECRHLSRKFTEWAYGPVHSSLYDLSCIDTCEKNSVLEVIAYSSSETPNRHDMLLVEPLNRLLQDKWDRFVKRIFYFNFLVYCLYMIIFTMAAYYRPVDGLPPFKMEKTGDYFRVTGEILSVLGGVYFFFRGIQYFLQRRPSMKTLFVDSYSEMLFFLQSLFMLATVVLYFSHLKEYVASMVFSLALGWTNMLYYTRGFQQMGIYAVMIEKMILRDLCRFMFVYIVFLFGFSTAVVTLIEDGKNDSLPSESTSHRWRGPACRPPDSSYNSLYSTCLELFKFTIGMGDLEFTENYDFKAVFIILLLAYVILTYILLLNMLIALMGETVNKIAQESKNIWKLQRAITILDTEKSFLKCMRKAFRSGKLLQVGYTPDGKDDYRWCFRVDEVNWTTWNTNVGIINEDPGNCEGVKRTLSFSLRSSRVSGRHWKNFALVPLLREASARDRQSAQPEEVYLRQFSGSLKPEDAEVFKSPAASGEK
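TRPV1-expressing cells were cultured overnight at 35.5C and loaded with Fluo-8 calcium dye for 40 to 90 min at room temperature. After a 10 s baseline, compound was added and calcium influx was read kinetically for 3 min (ex 480/em 520 nm).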
KCNH2 3.1 inh = KCNH2 3.1 (human) potassium channel inhibition; U2OS KCNH2 3.1, thallium flux FluxOr; stronger effect = lower value; activity change, % (tested at about 1.8 µM); 340,000 tested, 0.95% active;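 active means maximum activity change below -70%; inconclusive means maximum activity change from -70% to -50%; inactive means maximum activity change above -50%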;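 further: thallium influx rate constant from kinetic fluorescence after stimulation buffer; on the % scale 0 is the no-effect control and ±100 the full control effect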
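Kinetic fluorescence (2 min after stimulation buffer) measures Tl+ influx through KCNH2 3.1 expressed by viral transduction in U2OS cells; the rate constant is normalized against DMSO controls serving as positive and negative references.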
hERG WT inh = KCNH2 (human, wildtype) channel inhibition. activity change, % at 1.84 µM. 340,000 tested, 0.37% active. AID 720551. Q12809. U2OS, BacMam KCNH2, thallium flux FluxOr; stronger effect = lower value;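 active means maximum activity change below -70%; inconclusive means maximum activity change between -70% and -50%; inactive means maximum activity change above -50%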; further: on the % scale 0 is the no-effect control and ±100 the full control effect
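U2OS cells transduced with wild-type KCNH2 virus are loaded with FluxOr dye for 45 min, and thallium flux is measured in kinetic reads before and after stimulation buffer. Rate constants are normalized to DMSO controls.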
TRPV1 ag = agonists of human vanilloid receptor 1 (TRPV1) | Q8NER1 | TRPV1-expressing cells, Fluo-8 calcium influx, agonist mode | activation, % at 8.33 µM | 320,000 tested, 0.19% active | AID 540275; in the data active means activation above about 80%; inconclusive means between about 30% and that limit; further: 0% is about no effect
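TRPV1-expressing cells were cultured overnight at 35.5C and loaded with Fluo-8 calcium dye for 40 to 90 min at room temperature. After a 10 s baseline, compound was added and calcium influx was read kinetically for 3 min (ex 480/em 520 nm).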
* hit, by the source's call; ? = inconclusive; / = no result given. Sampled rows, rich in hits. Any-hit rate of the full collection: about 1.2%.

SMILES | TRPV1 potentiator | KCNH2 3.1 inh | hERG WT inh | TRPV1 ag
COc1ccc(C(=O)Nc2ccc(C(=O)O)cc2NC(=O)c2ccc(OC)cc2)cc1 | 7 | -9 | -12 | -2
COc1cc(/C=N/NC(=O)C2CCN(CC(O)COCc3ccccc3)CC2)cc(OC)c1OC (stereo not drawn) | -2 | -29 | -31 | 0
O=C(N/N=C\c1ccccc1)c1ccccc1-n1cccc1 | 3 | -12 | 0 | -2
O=C(NCCc1csc(-c2ccccc2)n1)c1ccc(Br)o1 | 7 | 5 | 0 | 14
CCOC(=O)C1(CCc2ccccc2)CCN(Cc2cnc(N(C)C)s2)CC1 | -13 | -112* | -86* | 4
NS(=O)(=O)c1ccc(NC(=O)/C=C/c2cccs2)cc1 | -20 | -7 | -4 | ?
CCN1N=C(c2ccccc2)Cn2c1nc1ccccc12 | -14 | / | -18 | 90*
CCOc1ccc(CN(C)CC(=O)c2c(N)n(Cc3ccccc3)c(=O)n(CC)c2=O)cc1OC | -5 | -101* | -117* | -1
O=C(Cc1cccs1)Nc1cccc(C(=O)Nc2ccco2)c1 | -2 | -70* | -11 | 7
CCOC(=O)[C@H]1[C@H]2COc3ccc(Br)cc3[C@@H]2N2C(=O)CN(Cc3ccc(F)cc3)C(=O)[C@@]12C | -9 | 12 | -4 | 7
C[C@H]1CN(S(=O)C(C)(C)C)[C@H](CCO)/C1=C\CCO (stereo partly drawn) | / | 23 | 16 | /
CCN1C(=O)[C@H]2[C@H]3CN=C(SC)N3[C@@](C)(C(=O)OC)[C@H]2C1=O | / | -2 | -12 | /
CCN(CC)c1ccc(N=Nc2nn(C)c(C)c2[N+](=O)[O-])cc1 | -2 | 3 | -125* | 3
COCC(=O)OCC(=O)N1N=C(c2ccc(Cl)cc2)CC1c1ccco1 (stereo not drawn) | 1 | -16 | -13 | -2
CC1CCCC(C)N1C(=O)COC(=O)CNS(=O)(=O)c1ccc2ccccc2c1 (stereo not drawn) | / | -3 | -6 | /
Cc1ccc(C(c2nnnn2Cc2cccs2)N2CCN(Cc3ccc4c(c3)OCO4)CC2)cc1 (stereo not drawn) | 16 | -95* | -110* | 2
O=C(NCc1ccco1)c1cnn2c1NC(c1ccc(Br)cc1)CC2C(F)(F)F (stereo not drawn) | -2 | 0 | -71* | 1
NS(=O)(=O)c1ccc(N=Nc2c(-c3ccccc3)[nH]n(-c3nc(-c4ccccc4)cs3)c2=O)cc1 | 1 | -84* | -33 | 1
COc1cc(SC)ccc1C(=O)N1CCN(S(=O)(=O)/C=C/c2ccccc2)CC1 | 1 | 5 | 13 | -1
O=C(NC(c1ccccc1)c1ccccc1)c1cccc(S(=O)(=O)NCc2ccccc2)c1 | 3 | -71* | -28 | 1
CCOc1ccc(NC(=O)CN2C(=O)CSC2=O)cc1 | 24 | -90* | -18 | 0
COc1ccc(CN(C)CC(=O)Nc2ccc(SC(F)F)cc2)cc1OC | -20 | -98* | -38 | ?
CCOC(=O)N1CCc2c(sc(NC(=O)CN3CCOCC3)c2C(=O)Nc2ccccc2)C1 | 0 | -8 | 14 | 3
CCc1ccc2nc(SCC(=O)Nc3nnc(C)s3)c(C)cc2c1 | -1 | -91* | -6 | 1
Cc1ccc(C)c(N2CCN(C(=S)Nc3ccc4nc(N5CCN(C)CC5)cc(C)c4c3)CC2)c1 | 13 | -90* | -115* | -1
SMILES | TRPV1 potentiator | KCNH2 3.1 inh | hERG WT inh | TRPV1 ag
CCC(=O)N(CCC(Cc1ccccc1)c1ccc2c(c1)OCO2)Cc1ccccc1F (stereo not drawn) | -10 | -79* | 2 | ?
O=C(CN(Cc1ccco1)S(=O)(=O)c1ccccc1)N/N=C/c1ccccc1C(=O)O | 23 | -104* | -2 | -4
COc1ccc(Cc2nnc(NCCO)[nH]c2=O)cc1 | -1 | 16 | -14 | 1
CCN(Cc1ccccc1)C(=O)C1CCN(Cc2ccc(SC)cc2)CC1 | 4 | -94* | -114* | 3
Cc1ccc(S(=O)(=O)Nc2ccc3c(c2)nc(CCN2CCN(c4ccccn4)CC2)n3C)cc1 | 22 | -96* | -41 | 1
CCN(CC)CC(O)CN(c1ccccc1)S(=O)(=O)c1ccc2ccccc2c1 (stereo not drawn) | ? | -106* | -89* | 1
O=C(/C=C/c1ccc(Cl)c(Cl)c1)Nc1cccnc1 | / | -2 | -4 | /
C[C@H]1NS(=O)(=O)c2ccc(Br)cc2O[C@H]1c1ccccc1 | / | -4 | -16 | /
COc1ccc([N+](=O)[O-])cc1NC(=O)C(C)N(C)Cc1cccc(OC)c1OC (stereo not drawn) | -16 | 0 | -5 | ?
NS(=O)(=O)Nc1c(Br)cc(Br)c2cccnc12 | -6 | / | / | 2
Oc1cccc(/C=N/Nc2cc(N3CCOCC3)nc(N3CCOCC3)n2)c1 | -29 | 0 | -4 | 93*
CN(C)C(CNC(=O)C1CCN(S(=O)(=O)c2ccccc2C(F)(F)F)CC1)Cc1ccccc1 (stereo not drawn) | -8 | -5 | 14 | 0
C/C=C\C(=O)Nc1cccc(C2=NOC3(C2)C[C@@H](C(N)=O)N(C(=O)CCCCC)C3)c1 (stereo partly drawn) | ? | 6 | -85* | 2
CC(C)N(C(=O)Cn1c(SCC(=O)NCc2ccc3c(c2)OCO3)nc2ccccc21)C(C)C | 6 | 1 | -122* | 5
O=c1c2c3c(sc2ncn1/N=C/c1cccnc1)CCCC3 | -8 | -77* | 9 | 19
c1ccc(CCN(Cc2ccccc2)C2CCN(C3CCCC3)CC2)cc1 | -11 | -88* | 12 | 7
COc1ccccc1S(=O)(=O)N(C)C[C@@H]1OCc2cnnn2CCCC(=O)N([C@@H](C)CO)C[C@H]1C | / | -13 | -2 | /
CCOc1ccc(CN2CCC(Cc3ccccc3)CC2)cc1 | 1 | -92* | -85* | 5
O=C(Nc1ccncc1)c1ccc(Br)cc1 | -28 | 7 | -14 | 113*
CCCCN1C[C@H](COC(=O)CCC)Oc2cccc(F)c2S1(=O)=O | / | -8 | 37 | /
Cc1cc(C)cc(NC(=O)/C=C/c2ccc([N+](=O)[O-])s2)c1 | -3 | 9 | 2 | 3
COc1cc(OC)cc(-c2c(-c3cccs3)c3cc(-c4cccc5[nH]ccc45)ccc3n2C)c1 | -8 | -2 | -1 | 2

Bioassay records from PubChem.
